CHX counter: counter-screen hit for Shiga toxin inhibitors, cycloheximide | AID 2314 | cell reporter, cycloheximide protein synthesis inhibition counterscreen | max response, % | 300,000 compounds, 12% hits; in the data active = max response mostly above about 13%, no sharp cut-off; inactive = mostly below about 14%; note: read at 38.3 µM for the half of the compounds with a filed dose; 0% is about no effect
Pf growth 96h: P. falciparum growth inhibition at 96 hour, primary screen for plastid delayed-death inhibitors; P. falciparum luciferase reporter growth, 96 h; Potency, µM (doses to about 28.7 µM), for the others: at the top dose activity change, negative = inhibition, most hits filed as inhibitors; 320,000 compounds, 6.9% hits; AID 504834; active = well fitted inhibition curve with a large enough effect; inconclusive = small, poorly fitted or top-dose-only effect, or another doubt; inactive = no such curve, though single readings can be large or run the other way; note: potency is the fitted concentration of half-maximal effect; % is set by controls: 0 for no effect and ±100 for the full control effect
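P. falciparum expressing integrated firefly luciferase, in erythrocytes at 2% hematocrit, 0.05% parasitemia, incubated with compounds 96 h at 37 C, 5% CO2. Growth inhibition read as loss of luminescence; two-generation exposure targets delayed-death apicoplast inhibitors.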
SARS PLP yeast: SARS-CoV PLP inhibition in yeast. 330,000 compounds, 0.19% hits. Potency, µM (titrated, usually from 32.9 µM), inactives show at the top dose activity, positive = growth rescue, actives largely listed as activators. S. cerevisiae expressing SARS-CoV PLpro, growth rescue; note: potency is the fitted concentration of half-maximal effect; 0% is about no effect; nearly all actives have a fitted effect of over 55% in size
Shiga inhibitor: Shiga toxin inhibition | 290,000 compounds, 9.2% hits | AID 2315 | inhibition, % at 38.7 µM | Vero cells, Shiga toxin protein synthesis inhibition reporter; in the data active = inhibition mostly above about 28%, no sharp cut-off; inactive = mostly below about 43%; note: 0% is about no effect
NS1 inh: blocks influenza NS1 protein function | Potency, µM (top dose mostly 46.1 µM), without a hit: at the top dose activity, positive = more growth | 270,000 compounds, 0.4% hits; note: potency is the fitted concentration of half-maximal effect; actives are rising curves; nearly all actives have a fitted effect of over 50% in size
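Read-out: OD600 growth recovery of NS1-expressing budding yeast. Cells grown overnight at 30C in -URA glucose medium, washed, resuspended and diluted 1:100 in 2% galactose assay medium, pH 6.0. Same strain lacking NS1 served as positive control.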
Pf growth 48h: inhibits P. falciparum growth in the first generation, 48 h | AID 504832 | 310,000 compounds, 5.9% hits | P. falciparum luciferase growth in erythrocytes, 48 h | Potency, µM (highest dose often 28.7 µM), without a hit: at the highest dose activity change, negative = inhibition, hits mostly inhibitors; active = well fitted inhibition curve with a large enough effect; inconclusive = small, poorly fitted or top-dose-only effect, or another doubt; inactive = no such curve, though single readings can be large or run the other way; note: potency is the fitted concentration of half-maximal effect; % is set by controls: 0 for no effect and ±100 for the full control effect
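In quantitative HTS format, infected erythrocytes bearing luciferase-reporter parasites were treated for a single generation at 37 C. Luminescence after adding detection reagent served as the growth measure.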
* marks the source's active call; other numbers are inactive results; [ ] = remark or other dose. Most compounds without a hit are left out; they make up all but 21% or so of the library. Unless noted, calls come from the whole dose curve.

CNc1sc(C(=O)c2ccccc2F)c(N)c1-c1nc2ccccc2s1 was read as CHX counter 19*, Pf growth 96h inconclusive, SARS PLP yeast -2%, Shiga inhibitor 64* and NS1 inh -5%.
Screening Cc1[nH]cnc1C(=O)N/N=C/c1c(Cl)cccc1Cl returned CHX counter 36*, Pf growth 96h 23%, SARS PLP yeast -4%, Shiga inhibitor 46, NS1 inh 2% and Pf growth 48h 45%.
Screening O=C(NCc1ccco1)C12CN(Cc3ccccc3)CC1C(c1ccc([N+](=O)[O-])cc1)=NO2 (stereo not drawn) returned CHX counter 7, Pf growth 96h 0%, SARS PLP yeast -9%, Shiga inhibitor 5, NS1 inh 24% and Pf growth 48h 12µM*.
For Cc1ccc2oc(-c3cccc(NC(=S)NC(=O)/C=C/c4ccco4)c3)nc2c1 the results were CHX counter 52*, Pf growth 96h 86%, SARS PLP yeast 0%, Shiga inhibitor 69*, NS1 inh inconclusive and Pf growth 48h 60%.
For Cc1ccc(-n2ncc3c(=O)n(CC(N)=O)cnc32)cc1C the results were CHX counter 7, Pf growth 96h inconclusive, SARS PLP yeast 4%, Shiga inhibitor 17, NS1 inh 16% and Pf growth 48h 28%.
COCCn1cnnc1SCC(=O)Nc1cccc(S(=O)(=O)N(C)c2ccccc2)c1 was read as CHX counter 5, Pf growth 96h inconclusive, SARS PLP yeast 0%, Shiga inhibitor 1, NS1 inh -1% and Pf growth 48h inconclusive.
`O=C(O)C1NCCN(C(=O)c2ccc3c(ccc4ccccc43)c2)C1C(=O)O` (stereo not drawn) gave CHX counter -6 and Shiga inhibitor -3.
For Cc1c2ccccc2cc(Cc2ccccc2)[n+]1C the results were CHX counter -2, Pf growth 96h -20%, SARS PLP yeast 0%, Shiga inhibitor -2, NS1 inh 8% and Pf growth 48h inconclusive.
CCN(Cc1ccccc1)C(=O)COC(=O)Cn1cnc2ccccc21 was read as CHX counter -2, Pf growth 96h 24%, SARS PLP yeast -3%, Shiga inhibitor 28 and Pf growth 48h 15%.
For CC(=O)Nc1ccc(NC(=O)c2ccc(-n3c(C)ccc3C)cc2)cc1 the results were CHX counter 13, Pf growth 96h inconclusive, SARS PLP yeast 4%, Shiga inhibitor 26, NS1 inh 24% and Pf growth 48h -14%.
`O=C(Nc1ccccc1F)Nc1cccc2ccc(O)cc12` gave CHX counter 46*, Pf growth 96h -2%, SARS PLP yeast 0%, Shiga inhibitor 102*, NS1 inh 4% and Pf growth 48h inconclusive.
For Nc1cc(N)nc(SCc2cccnc2)n1 the results were CHX counter 7, Pf growth 96h inconclusive, SARS PLP yeast 0%, Shiga inhibitor 34, NS1 inh 3% and Pf growth 48h 0%.
Cc1c(CN2CCc3c([nH]c4ccccc34)C2CC(C)C)cnn1C (stereo not drawn) was read as CHX counter -3, Pf growth 96h 0%, SARS PLP yeast 3%, Shiga inhibitor -6, NS1 inh -3% and Pf growth 48h -28%.
Cn1c(=O)c2[nH]c(N=Nc3ccc(N)cc3N)nc2n(C)c1=O was read as CHX counter -3, Pf growth 96h 25%, SARS PLP yeast 0%, Shiga inhibitor 14, NS1 inh 1% and Pf growth 48h 27%.
For COc1cc(NC(=O)c2cccc(C)c2)ccc1NC(=O)c1cc2ccccc2o1 the results were CHX counter 13*, Pf growth 96h 44%, SARS PLP yeast 0%, Shiga inhibitor 49, NS1 inh 2% and Pf growth 48h 75%.
For CCc1ccc(NC(=O)C(=O)NCCN2CCN(Cc3ccc([N+](=O)[O-])cc3)CC2)cc1 the results were CHX counter 11*, Pf growth 96h 45%, SARS PLP yeast 21%, Shiga inhibitor -4, NS1 inh -3% and Pf growth 48h 26%.
`CNC(=O)C1CC(=O)N(CCc2ccc(C)cc2)C1` (stereo not drawn) gave CHX counter 1, Pf growth 96h 16%, SARS PLP yeast 1%, Shiga inhibitor 8, NS1 inh 3% and Pf growth 48h 33%.
Screening O=C(O)c1cccc(NN=C2c3ccccc3-c3ccccc32)c1 returned CHX counter 42*, Pf growth 96h 10%, SARS PLP yeast -31%, Shiga inhibitor 84* and Pf growth 48h 23%.
For COc1ccc(C2=NN(C(=O)CCC(=O)O)C(c3ccc(Br)cc3)C2)cc1 (stereo not drawn) the results were CHX counter -1, Pf growth 96h inconclusive, SARS PLP yeast 2%, Shiga inhibitor -6, NS1 inh 4% and Pf growth 48h -9%.
Screening COc1cccc(/C=C/C(=O)OCC(=O)N2CCCC2)c1OC returned SARS PLP yeast -2%.
Screening O=C(CSc1nnc(Cn2nnc3ccccc32)o1)N(Cc1ccc(Cl)cc1)c1ccccc1 returned CHX counter -2, SARS PLP yeast 5%, Shiga inhibitor -14, NS1 inh 23% and Pf growth 48h 10µM*.
`Cc1ccc(NP(=O)(c2ccccc2)c2nc3ccccc3s2)cc1` (stereo not drawn) gave CHX counter 31*, Pf growth 96h 26%, SARS PLP yeast 0%, Shiga inhibitor 62* and Pf growth 48h -2%.
For COCCNC(=S)N1CCOCC1 the results were CHX counter -2, Pf growth 96h 79%, SARS PLP yeast -12%, Shiga inhibitor 5, NS1 inh -13% and Pf growth 48h 16%.
Cc1ccc(NC(=O)c2cc([N+](=O)[O-])ccc2NCc2cccnc2)cc1Cl was read as CHX counter 5, Pf growth 96h 2.1µM*, SARS PLP yeast -3%, Shiga inhibitor 72, NS1 inh 15% and Pf growth 48h 5.9µM*.
Screening COc1cc(CC(NC(C)=O)C(=O)NC2CCN(C(=O)Nc3ccc(C)cc3)CC2)cc(OC)c1 (stereo not drawn) returned CHX counter -3, Pf growth 96h 2%, SARS PLP yeast 0%, Shiga inhibitor 9, NS1 inh 0% and Pf growth 48h 6%.
For COC(=O)Nc1ccc(S(=O)(=O)N2CCC(C(=O)N(C)C3CCCCC3)CC2)cc1 the results were CHX counter 1, Pf growth 96h inconclusive, SARS PLP yeast -2%, Shiga inhibitor -7 and Pf growth 48h inconclusive.
C=C1CC[C@@]2(O)[C@H]3Cc4ccc(O)c5c4[C@@]2(CCN3CC2CC2)[C@H]1O5 was read as CHX counter -3, Pf growth 96h 0%, SARS PLP yeast 0%, Shiga inhibitor -9, NS1 inh 1% and Pf growth 48h -6%.
O=C(/C(=C/O)N=Nc1ccccc1)c1cccs1 was read as CHX counter 39*, Pf growth 96h 75%, SARS PLP yeast -10%, Shiga inhibitor 42 and Pf growth 48h inconclusive.
CC1(C)NC(=O)N(CCOCCOc2ccccc2-c2ccccc2)C1=O was read as CHX counter 2, Pf growth 96h 0%, SARS PLP yeast 1%, Shiga inhibitor -7 and Pf growth 48h 34%[5.75 µM].

From PubChem BioAssay
